Assay results reported in PubChem BioAssay (EPA / NIEHS).
“And” between values parts separate entries of the source, which are not always exact repeats. Equal values may be shown once. The source made the active and inactive calls. Rule for the calls: active = hit-call score of the fitted dose curve at least 0.9, where 1 is the maximum; inactive = score below 0.9.

Read-out: TIMP metallopeptidase inhibitor 2 (TIMP2), TIMP2 (gene 7077)
Test: BSK_KF3CT_TIMP2: BioMAP Diversity Plus: KF3CT Assay for TIMP metallopeptidase inhibitor 2 (TIMP2) Biomarker Activity (AID 2283071)
Details: primary human keratinocytes with fibroblasts; actives raise or lower the signal
Method: BSK_KF3CT is a cell-based, multiplexed-readout assay that uses keratinocytes and foreskin fibroblasts, a human skin primary cell co-culture, with measurements taken at 24 hours after chemical dosing in a 96-well plate.BSK_KF3CT_TIMP2 is an assay component measured in the BSK_KF3CT assay. It measures TIMP-2 antibody related to regulation of gene expression using ELISA technology.Data from the assay component BSK_KF3CT_TIMP2 was analyzed into 1 assay endpoint. This assay endpoint, BSK_KF3CT_TIMP2, was analyzed with bidirectional fitting relative to DMSO as the negative control and baseline of activity. Using a type of binding reporter, gain or loss-of-signal activity can be used to understand changes in the signaling as they relate to the gene TIMP2. Furthermore, this assay endpoint can be referred to as a primary readout, because this assay has produced multiple assay endpoints where this one serves a signaling function. To generalize the intended target to other relatable targets, this assay endpoint is annotated to the protease inhibitor intended target family, where the subfamily is metalloproteinase inhibitor.
The levels of cell surface (or secreted, indicated by the prefix "s") biomarker endpoints were measured by ELISA. Overt cytotoxicity to cells in confluent adherent cultures (all systems other than the BT system) was assessed by measuring total protein levels using sulforhodamine B (SRB) staining in parallel cultures at the time of biomarker measurements, indicated as SRB endpoints. For proliferation assays for adherent cell types, individual cell types are cultured at sub-confluence and relative cell numbers quantified by SRB staining at time points optimized for each system (48 h: 3C and CASM3C systems; 72 h: BT and HDF3CGF systems; 96 h: SAg system). SRB was performed by staining cells with 0.1% SRB after fixation with 10% TCA and reading wells at 560 nm.Viability and proliferation of PBMC (T cells) was quantified by Alamar Blue reduction for the SAg and BT systems. For PBMC viability (referred to as PBMC Cytotoxicity within the assay endpoint names), cells were plated (75,000/well in a 96-well plate) and then chemical samples added for 1 h before addition of activators, SEB and TSST-1 (20 ng/mL final concentration each). Cells were incubated for 90 h. Then, Alamar Blue (20 uL/well) (Invitrogen, Cat DAL1100) was added for 6 h, and the plates were read with a fluorescence microplate reader at 546/580 nm (excitation/emission). For PBMC proliferation, cells were plated and activated as above but incubated for only 16 h prior to addition of Alamar Blue. Plates were read after 6 h.

Compound | outcome | AC50
O=C(O)C(F)(F)C(F)(F)C(F)(F)C(F)(F)C(=O)O | inactive | 
CCCCCCCCCCCC(C)=O |  | 3.97 µM (active)
Cc1c(O)cccc1O | inactive | 
c1ccc(Nc2cccc3ccccc23)cc1 |  | 34.5 µM (active) and 33.3 µM (active)
CC(CCC(=O)O)(c1ccc(O)cc1)c1ccc(O)cc1 | inactive | 
CCCCCCCCCCCC(=O)N(C)CC(=O)O | inactive | 
CC(Cl)COP(=O)(OCC(C)Cl)OCC(C)Cl (stereo not given) | inactive | 
C=CCCCCCCCCC=O | inactive | 
O=C(Oc1ccccc1)c1ccccc1C(=O)Oc1ccccc1 | inactive | 
Oc1c(Cl)cc(Cl)c(Cl)c1Cl |  | 11.4 µM (active)
CC=C(C)C=CC=C(C)C | inactive | 
CC1=CC=C(C(C)C)CC1 | inactive | 
C=CC(=O)OCC(C)OCC(C)OCC(C)OC(=O)C=C (stereo not given) | inactive | 
C=CC(=O)NC(C)(C)C | inactive | 
CCCC(C)C(=O)OCC (stereo not given) | inactive | 
CCOC(=O)C1=NN(c2ccc(Cl)cc2Cl)C(C)(C(=O)OCC)C1 (stereo not given) | inactive | 
Nc1cccc(N)n1 | inactive | 
CC/C=C\CCOC(=O)c1ccccc1O |  | 14.7 µM (active)
CCOC(=O)C1=NOC(c2ccccc2)(c2ccccc2)C1 | inactive | 
CCNc1nc(NC(C)(C)C)nc(OC)n1 | inactive | 

Compound | outcome | AC50
CCCCCC1=CCCC1=O | inactive | 
CC(C)c1cccc(C(C)C)c1N | inactive | 
CC=C(C)C(C)=O | inactive | 
CC/C=C\C/C=C\C/C=C\CCCCCCCC(=O)OC |  | 7.17 µM (active)
Nc1ccc(C(=O)O)cc1 | inactive | 
Oc1ccc(/C=C/c2cc(O)cc(O)c2)cc1 |  | 8.83 µM (active)
CCCCCCC=O | inactive | 
CC(C)CCCCCOC(=O)CS | inactive | 
CCC1(C)C(=O)N(Cl)C(=O)N1Cl (stereo not given) | inactive | 
C1CNCCN1 | inactive | 
c1ccc2c(c1)[nH]c1ccccc12 | inactive | 
C=C(C)C(=O)OCCCCCCCCCCCC | inactive | 
CC(c1cc(C(C)(C)C)cc(C(C)(C)C)c1O)c1cc(C(C)(C)C)cc(C(C)(C)C)c1O | inactive | 
COc1ccc(C(=O)c2ccccc2)c(O)c1 | inactive | 
CCN1CN(CC)CN(CC)C1 | inactive | 
O=C1CCCCCCCCCCCN1 | inactive | 
C=CC(=O)NCOCCCC | inactive | 
Fc1ccc(Br)cc1 | inactive | 
c1ccc2sc(SSN3CCOCC3)nc2c1 | inactive | 
CCc1cccc(C)c1N(C(=O)CS(=O)(=O)O)C(C)COC (stereo not given) | inactive | 
